The source made the active and inactive calls. How the source made its calls: active means hit-call score of the fitted dose curve at least 0.9, where 1 is the maximum; inactive means score below 0.9.
Legend:
[1] = ATG_GLI_CIS: Attagene CIS-FACTORIAL HepG2 Assay for human Zinc Finger Protein GLI1 (AID 2282945); settings: HepG2, Attagene cis-factorial reporter mRNA, GLI element; actives raise or lower the signal
In short: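 Transiently transfected HepG2 cells report endogenous transcription factor activity via cis-element-driven reporter units. After 24 h compound exposure, reporter mRNA was measured by RT-PCR with capillary electrophoresis; bidirectional fitting against DMSO baseline.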

[2] = molecular target: Bile acid receptor (Homo sapiens) (UniProt Q96RI1); test: ATG_IR1_CIS: Attagene CIS-FACTORIAL HepG2 Assay for human Nuclear Receptor Subfamily 1 Group H Member 4 (NR1H4), IR1 submotif (AID 2282946); settings: IR1 reporter transcription, actives raise or lower the signal
In short: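 HepG2 cells transiently transfected with multiple cis-promoter-driven reporter units to measure endogenous transcription factor activity; 24 h exposure. Reporter mRNA read by RT-PCR, FAM labelling, HpaI digestion and capillary electrophoresis. Bidirectional fit versus DMSO.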

[3] = ATG_GRE_CIS: Attagene CIS-FACTORIAL HepG2 Assay for human Glucocorticoid Response Elements (GRE) (AID 2282947); settings: HepG2 GRE cis-reporter, Attagene multiplex mRNA; actives raise or lower the signal
In short: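 Endogenous transcription factor activity is read through cis-element reporter constructs transiently transfected into HepG2 cells. After 24 h treatment, labelled RT-PCR products are resolved by capillary electrophoresis; DMSO sets baseline for bidirectional curve fitting.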

[4] = ATG_ISRE_CIS: Attagene CIS-FACTORIAL HepG2 Assay for human Interferon Regulatory Factor 1 (IRF1) binding to an Interferon-Stimulated Response Element (ISRE) (AID 2282948); settings: HepG2 ISRE cis-reporter (Attagene), mRNA transcription readout; actives raise or lower the signal
In short: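 Transfected HepG2 (multiple reporter transcription units, cis elements) dosed 24 h. RNA → oligo(dT) RT → PCR → 6-FAM primer extension → HpaI → CE. DMSO = negative control/baseline.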

[5] = ATG_M_32_CIS: Attagene CIS-FACTORIAL HepG2 Assay for M32 Transcription Factor (Internal Marker) (AID 2282949); settings: HepG2 Attagene cis-factorial M32 reporter, mRNA; actives raise or lower the signal;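 further: background control marker of the multiplexed CIS panel rather than a real target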
In short: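 Internal background marker read-out: RT-PCR/capillary electrophoresis fluorescence of reporter transcripts from transiently transfected HepG2 cells after 24 h chemical exposure. Activity fitted bidirectionally relative to DMSO negative control.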

[6] = ATG_M_06_CIS: Attagene CIS-FACTORIAL HepG2 Assay for M06 Transcription Factor (Internal Marker) (AID 2282950); settings: HepG2 Attagene CIS-FACTORIAL M06 internal marker reporter; actives raise or lower the signal
In short: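 HepG2 cells transiently transfected with cis-regulated multiple reporter transcription units were exposed to chemical for 24 h; reporter mRNA was quantified by RT-PCR, 6-FAM primer labelling, HpaI digestion and capillary electrophoresis, fitted bidirectionally against DMSO.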

[7] = molecular target: Hepatocyte nuclear factor 6 (Homo sapiens) (UniProt Q9UBC0); test: ATG_HNF6_CIS: Attagene CIS-FACTORIAL HepG2 Assay for human Hepatocyte Nuclear Factor 6 (HNF6) (AID 2282952); settings: HepG2 Attagene cis-factorial HNF6 reporter transcription; actives raise or lower the signal
In short: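 HepG2 cells transiently transfected with cis-element-driven multiple reporter transcription units, dosed 24 h; reporter mRNA quantified by RT-PCR, FAM primer extension, HpaI digestion and capillary electrophoresis; bidirectional fit versus DMSO baseline.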

[8] = molecular target: Heat shock factor protein 1 (Homo sapiens) (UniProt Q00613); test: ATG_HSE_CIS: Attagene CIS-FACTORIAL HepG2 Assay for human Heat Shock Transcription Factor 1 (HSE) (AID 2282953); settings: HepG2 HSE cis-reporter, Attagene RNA transcription; actives raise or lower the signal
In short: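 HepG2 cells transiently transfected with multiple reporter transcription units under cis-regulatory promoter control, measuring endogenous transcription factor activity. After 24 h chemical exposure, reporter mRNA quantified by RT-PCR, fluorescent labelling, HpaI digestion and capillary electrophoresis; bidirectional fit versus DMSO.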

[9] = ATG_PBREM_CIS: Attagene CIS-FACTORIAL HepG2 Assay for human Phenobarbital-responsive Enhancer Module (PBREM) (AID 2282955); settings: HepG2 PBREM cis-reporter, Attagene multiplexed transcription; actives raise or lower the signal
In short: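 Reporter mRNA read by RT-PCR, 6-FAM primer extension, HpaI digestion and capillary electrophoresis. Transfected HepG2 cells, 24 h compound exposure. Gain or loss of signal fitted bidirectionally relative to DMSO baseline.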

[10] = molecular target: Paired box protein Pax-6 (Homo sapiens) (UniProt P26367); test: ATG_Pax6_CIS: Attagene CIS-FACTORIAL HepG2 Assay for human Paired Box 6 (PAX6) (AID 2282956); settings: HepG2 CIS-FACTORIAL PAX6 reporter transcription, RNA readout; actives raise or lower the signal
In short: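 Transient MRTU transfection of HepG2 → compound exposure 24 h → TriZol RNA, oligo(dT) RT → PCR, 6-FAM primer extension, HpaI cut → capillary electrophoresis; activity fitted both directions against DMSO.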

[11] = ATG_PXRE_CIS: Attagene CIS-FACTORIAL HepG2 Assay for human Pregnane X Receptor Element (PXRE) (AID 2282957); settings: HepG2 Attagene CIS-FACTORIAL PXRE reporter, mRNA; actives raise or lower the signal
In short: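 HepG2 cells transiently transfected with cis-regulated multiple reporter transcription units; endogenous factor activity measured as reporter mRNA 24 h after dosing. RT-PCR, fluorescent primer extension, HpaI digestion, capillary electrophoresis; bidirectional fit versus DMSO baseline.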

[12] = ATG_RORE_CIS: Attagene CIS-FACTORIAL HepG2 Assay for human RAR-related Orphan Receptor Element (RORE) (AID 2282959); settings: HepG2 Attagene cis-factorial RORE reporter, mRNA; actives raise or lower the signal
In short: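 Readout: fluorescent reporter mRNA by RT-PCR plus capillary electrophoresis, 24 h after dosing transfected HepG2 cells. Endogenous transcription factor activity on a cis promoter element is measured. Gain or loss of signal fitted against DMSO.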

[13] = ATG_Sox_CIS: Attagene CIS-FACTORIAL HepG2 Assay for human SRY-box transcription factor (SOX) (AID 2282960); settings: HepG2 Attagene cis-factorial SOX reporter, mRNA; actives raise or lower the signal
In short: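 Read-out: fluorescent RT-PCR products of SOX1-linked reporter transcripts resolved by capillary electrophoresis, fitted bidirectionally against DMSO. Transiently transfected HepG2 cells, 24 h after chemical exposure, endogenous transcription factor activity.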

[14] = ATG_SREBP_CIS: Attagene CIS-FACTORIAL HepG2 Assay for human Sterol Regulatory Element Binding (SREBP) (AID 2282962); settings: HepG2 Attagene cis-factorial SREBP reporter, mRNA; actives raise or lower the signal
In short: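 Transfected HepG2 (cis-regulated reporter library, endogenous TFs) → compound 24 h → total RNA → oligo(dT) RT → reporter-specific PCR → FAM primer extension, HpaI cut → CE fluorescence. Fit bidirectional vs DMSO.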

[15] = molecular target: Signal transducer and activator of transcription 3 (Homo sapiens) (UniProt P40763); test: ATG_STAT3_CIS: Attagene CIS-FACTORIAL HepG2 Assay for human Signal Transducer and Activator of Transcription 3 (STAT3) (AID 2282963); settings: HepG2, Attagene cis-factorial STAT3 reporter transcription; actives raise or lower the signal
In short: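 Values derive from bidirectional fits relative to DMSO of reporter mRNA levels, measured by RT-PCR with capillary electrophoresis, in HepG2 cells carrying transiently transfected cis-regulated reporter units and exposed 24 h.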

[16] = ATG_TA_CIS: Attagene CIS-FACTORIAL HepG2 Assay for human TA Basal Promoter (AID 2282964); settings: HepG2 Attagene CIS-factorial TA basal promoter reporter; actives raise or lower the signal
In short: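 HepG2 cells transiently transfected with multiplexed cis-promoter reporter units, dosed 24 h. Reporter mRNA measured by RT-PCR, 6-FAM labelling, HpaI digestion and capillary electrophoresis; bidirectional fit versus DMSO baseline, serving as background control.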

[17] = molecular target: Hypoxia-inducible factor 1-alpha (Homo sapiens) (UniProt Q16665); test: ATG_HIF1a_CIS: Attagene CIS-FACTORIAL HepG2 Assay for human Hypoxia Inducible Factor 1 (HIF1A) (AID 2282951); settings: HepG2 Attagene cis-factorial HIF1a reporter transcription; actives raise or lower the signal
In short: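 RT-PCR/capillary electrophoresis fluorescence readout of reporter transcripts from endogenous-TF-driven cis elements in transfected HepG2 cells, 24 h exposure; activity fitted in both directions against DMSO controls.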

[18] = ATG_MRE_CIS: Attagene CIS-FACTORIAL HepG2 Assay for human Metal Responsive Element (MRE) (AID 2282954); settings: HepG2 MRE cis-reporter transcription, Attagene multiplex; actives raise or lower the signal
In short: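 Fluorescent reporter fragments separated by capillary electrophoresis give mRNA induction for the MRE unit after 24 h treatment of transfected HepG2 cells. Endogenous transcription-factor activity is read; DMSO serves as negative control and baseline.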

[19] = ATG_PPRE_CIS: Attagene CIS-FACTORIAL HepG2 Assay for human Peroxisome Proliferator-activated Response Element (PPRE) (AID 2282958); settings: HepG2 PPRE cis-element reporter, Attagene transcription factor profiling; actives raise or lower the signal
In short: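 Read-out: fluorescent reporter mRNA fragments resolved by capillary electrophoresis after RT-PCR. HepG2 cells carried transiently transfected PPRE-driven cis reporter constructs and were dosed for 24 h; gain or loss of signal fitted relative to DMSO.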

[20] = molecular target: Transcription factor Sp1 (Homo sapiens) (UniProt P08047); test: ATG_Sp1_CIS: Attagene CIS-FACTORIAL HepG2 Assay for human Specificity Protein 1 (Sp1) (AID 2282961); settings: HepG2 Sp1 cis-reporter transcription, actives raise or lower the signal
In short: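 Read-out: fluorescence of 6-FAM-labeled, HpaI-digested RT-PCR products separated by capillary electrophoresis. HepG2 cells carried transfected cis-element reporter units and were exposed to chemicals for 24 h; gain or loss of signal fitted relative to DMSO.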

Measured: AC50

Chain of Paired box protein Pax-6 (Homo sapiens) (P26367 whole entry, looked up): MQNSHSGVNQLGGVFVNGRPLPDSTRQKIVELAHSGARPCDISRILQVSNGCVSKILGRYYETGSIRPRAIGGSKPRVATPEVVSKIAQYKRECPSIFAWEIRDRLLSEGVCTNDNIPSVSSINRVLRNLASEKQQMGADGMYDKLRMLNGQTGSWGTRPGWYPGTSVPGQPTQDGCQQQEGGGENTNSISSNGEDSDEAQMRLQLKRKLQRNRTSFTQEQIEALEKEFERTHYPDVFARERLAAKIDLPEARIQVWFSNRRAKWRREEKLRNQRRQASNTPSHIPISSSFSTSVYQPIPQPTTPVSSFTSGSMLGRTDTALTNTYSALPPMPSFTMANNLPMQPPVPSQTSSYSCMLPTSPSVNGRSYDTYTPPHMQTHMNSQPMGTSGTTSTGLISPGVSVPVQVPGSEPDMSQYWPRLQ
Chain of Hypoxia-inducible factor 1-alpha (Homo sapiens) (Q16665 whole entry, looked up): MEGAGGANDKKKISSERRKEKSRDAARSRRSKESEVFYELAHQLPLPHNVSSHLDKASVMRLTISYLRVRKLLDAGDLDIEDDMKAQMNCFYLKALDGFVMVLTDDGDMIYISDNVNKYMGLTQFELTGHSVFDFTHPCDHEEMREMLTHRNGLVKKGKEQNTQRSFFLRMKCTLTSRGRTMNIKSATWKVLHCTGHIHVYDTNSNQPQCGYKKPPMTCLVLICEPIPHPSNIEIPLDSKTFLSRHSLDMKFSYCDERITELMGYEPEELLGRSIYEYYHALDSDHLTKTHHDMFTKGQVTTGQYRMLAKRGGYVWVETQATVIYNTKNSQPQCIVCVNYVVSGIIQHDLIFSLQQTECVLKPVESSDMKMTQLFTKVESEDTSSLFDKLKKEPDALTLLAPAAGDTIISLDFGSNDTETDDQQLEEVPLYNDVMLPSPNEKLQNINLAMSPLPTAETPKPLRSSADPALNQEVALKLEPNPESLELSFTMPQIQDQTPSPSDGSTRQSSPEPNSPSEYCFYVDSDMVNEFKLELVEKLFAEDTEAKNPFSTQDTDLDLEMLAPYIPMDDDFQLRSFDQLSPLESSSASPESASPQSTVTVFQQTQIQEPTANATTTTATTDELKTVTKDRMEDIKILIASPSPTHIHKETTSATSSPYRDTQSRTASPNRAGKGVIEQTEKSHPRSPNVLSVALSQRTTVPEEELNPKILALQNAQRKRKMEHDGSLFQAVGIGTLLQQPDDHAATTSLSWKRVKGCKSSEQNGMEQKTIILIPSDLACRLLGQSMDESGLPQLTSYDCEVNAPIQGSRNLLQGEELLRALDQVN
Chain of Heat shock factor protein 1 (Homo sapiens) (Q00613 whole entry, looked up): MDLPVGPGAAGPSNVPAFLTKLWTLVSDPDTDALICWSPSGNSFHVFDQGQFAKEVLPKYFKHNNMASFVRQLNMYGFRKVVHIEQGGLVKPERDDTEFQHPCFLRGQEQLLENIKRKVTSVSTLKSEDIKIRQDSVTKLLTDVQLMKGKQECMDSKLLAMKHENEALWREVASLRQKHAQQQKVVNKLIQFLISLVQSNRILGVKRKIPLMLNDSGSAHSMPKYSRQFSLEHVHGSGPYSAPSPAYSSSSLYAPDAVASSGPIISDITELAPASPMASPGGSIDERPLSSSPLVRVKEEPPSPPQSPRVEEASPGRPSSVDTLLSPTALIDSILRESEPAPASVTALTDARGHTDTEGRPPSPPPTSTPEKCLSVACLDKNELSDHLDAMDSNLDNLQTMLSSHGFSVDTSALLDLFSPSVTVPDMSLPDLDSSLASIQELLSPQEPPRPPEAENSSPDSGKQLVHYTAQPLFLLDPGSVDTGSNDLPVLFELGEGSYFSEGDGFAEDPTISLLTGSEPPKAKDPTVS
Chain of Signal transducer and activator of transcription 3 (Homo sapiens) (P40763 whole entry, looked up): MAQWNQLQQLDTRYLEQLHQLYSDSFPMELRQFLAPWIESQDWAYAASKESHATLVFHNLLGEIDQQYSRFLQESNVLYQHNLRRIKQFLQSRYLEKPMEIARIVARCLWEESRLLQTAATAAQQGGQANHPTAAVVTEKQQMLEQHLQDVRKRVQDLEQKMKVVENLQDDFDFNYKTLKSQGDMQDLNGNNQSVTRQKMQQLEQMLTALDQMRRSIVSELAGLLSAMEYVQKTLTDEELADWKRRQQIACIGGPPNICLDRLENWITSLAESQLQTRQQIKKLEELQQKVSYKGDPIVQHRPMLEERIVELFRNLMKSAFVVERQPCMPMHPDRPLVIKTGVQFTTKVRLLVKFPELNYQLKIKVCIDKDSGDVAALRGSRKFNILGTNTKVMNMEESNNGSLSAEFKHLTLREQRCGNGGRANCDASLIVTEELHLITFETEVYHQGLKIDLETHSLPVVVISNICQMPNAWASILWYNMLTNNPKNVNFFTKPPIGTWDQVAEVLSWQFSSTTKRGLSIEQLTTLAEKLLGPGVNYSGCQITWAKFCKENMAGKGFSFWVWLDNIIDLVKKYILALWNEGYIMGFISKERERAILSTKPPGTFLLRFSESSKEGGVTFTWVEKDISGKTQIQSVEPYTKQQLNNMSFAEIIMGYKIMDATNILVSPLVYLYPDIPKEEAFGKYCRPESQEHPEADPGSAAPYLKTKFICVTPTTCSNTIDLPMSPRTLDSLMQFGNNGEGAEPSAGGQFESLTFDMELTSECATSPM
Chain of Transcription factor Sp1 (Homo sapiens) (P08047 whole entry, looked up): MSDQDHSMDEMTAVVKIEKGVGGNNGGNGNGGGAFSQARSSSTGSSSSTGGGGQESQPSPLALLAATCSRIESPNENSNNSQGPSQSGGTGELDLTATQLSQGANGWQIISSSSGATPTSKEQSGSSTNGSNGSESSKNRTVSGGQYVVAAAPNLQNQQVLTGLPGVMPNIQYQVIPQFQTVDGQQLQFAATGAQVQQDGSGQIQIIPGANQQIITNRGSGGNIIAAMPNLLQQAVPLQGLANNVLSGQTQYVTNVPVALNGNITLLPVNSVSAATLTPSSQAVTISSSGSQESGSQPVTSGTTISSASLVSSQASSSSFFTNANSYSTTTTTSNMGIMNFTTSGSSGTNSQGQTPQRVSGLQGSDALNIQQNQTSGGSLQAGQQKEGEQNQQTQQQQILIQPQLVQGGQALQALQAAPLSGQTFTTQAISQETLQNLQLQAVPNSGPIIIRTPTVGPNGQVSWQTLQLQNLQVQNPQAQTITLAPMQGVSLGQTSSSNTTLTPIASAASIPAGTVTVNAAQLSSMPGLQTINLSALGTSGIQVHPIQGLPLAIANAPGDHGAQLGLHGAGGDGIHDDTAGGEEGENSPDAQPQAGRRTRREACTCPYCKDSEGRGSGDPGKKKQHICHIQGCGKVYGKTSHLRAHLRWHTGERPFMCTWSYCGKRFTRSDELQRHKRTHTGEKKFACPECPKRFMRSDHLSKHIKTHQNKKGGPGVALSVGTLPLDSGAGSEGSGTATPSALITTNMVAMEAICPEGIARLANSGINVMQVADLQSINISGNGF
Chain of Bile acid receptor (Homo sapiens) (Q96RI1 whole entry, looked up): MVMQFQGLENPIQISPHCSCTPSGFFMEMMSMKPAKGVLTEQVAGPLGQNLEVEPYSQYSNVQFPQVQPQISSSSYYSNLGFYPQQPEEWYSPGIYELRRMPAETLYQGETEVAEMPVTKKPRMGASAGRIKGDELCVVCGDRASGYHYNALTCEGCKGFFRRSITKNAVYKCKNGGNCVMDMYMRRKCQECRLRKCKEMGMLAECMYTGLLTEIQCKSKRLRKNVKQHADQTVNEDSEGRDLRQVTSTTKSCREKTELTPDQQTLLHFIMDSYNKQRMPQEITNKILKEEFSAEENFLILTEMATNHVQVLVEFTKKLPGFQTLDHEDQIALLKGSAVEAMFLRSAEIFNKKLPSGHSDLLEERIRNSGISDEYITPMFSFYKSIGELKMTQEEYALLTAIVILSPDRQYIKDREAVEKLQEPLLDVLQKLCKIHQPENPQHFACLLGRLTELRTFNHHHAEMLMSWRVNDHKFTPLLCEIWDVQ
Chain of Hepatocyte nuclear factor 6 (Homo sapiens) (Q9UBC0 whole entry, looked up): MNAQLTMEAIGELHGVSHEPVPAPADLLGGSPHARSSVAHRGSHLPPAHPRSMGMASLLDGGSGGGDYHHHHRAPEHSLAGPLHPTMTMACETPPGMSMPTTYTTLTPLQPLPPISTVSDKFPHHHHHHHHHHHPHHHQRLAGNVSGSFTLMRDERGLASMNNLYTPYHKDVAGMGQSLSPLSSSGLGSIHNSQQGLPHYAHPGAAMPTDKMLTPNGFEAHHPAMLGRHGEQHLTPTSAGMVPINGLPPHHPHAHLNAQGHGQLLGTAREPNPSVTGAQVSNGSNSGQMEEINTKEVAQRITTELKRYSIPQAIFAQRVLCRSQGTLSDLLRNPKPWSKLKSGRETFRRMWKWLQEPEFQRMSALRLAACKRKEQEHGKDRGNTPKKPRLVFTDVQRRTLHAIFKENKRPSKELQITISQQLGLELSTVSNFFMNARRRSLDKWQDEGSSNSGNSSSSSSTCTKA

Nc1nc(N)c2nc(CNc3ccc(C(=O)N[C@@H](CCC(=O)O)C(=O)O)cc3)cnc2n1
not listed: [17] | [18] | [19] | [20]
inactive: all other assays above

O=C(O)Cc1ccccc1Nc1c(Cl)cccc1Cl
active: [11] 25.8 µM
not listed: [3]
inactive: all other assays above

NS(=O)(=O)c1cc2c(cc1Cl)NCNS2(=O)=O
active: [2] 3.7 µM
not listed: [6] | [9] | [17] | [19]
inactive: all other assays above

CC1(C)CC(N=C=O)CC(C)(CN=C=O)C1 (stereo not given)
active: [11] 55.6 µM
not listed: [3] | [18] | [19]
inactive: all other assays above

CCCCN(CCCC)CCCC
active: [11] 26.5 µM
not listed: [6] | [7] | [19] | [20]
inactive: all other assays above

NC(=O)Cn1c(=O)cc(CCN2CCN(c3nccc4sccc34)CC2)c2ccc(F)cc21
active: [17] 61.4 µM | [11] 5.72 µM | [14] 18.4 µM
not listed: [9]
inactive: all other assays above

Oc1ccc2ccccc2c1N=Nc1ccccc1
active: [17] 1.24 µM | [9] 5.39 µM | [11] 7.05 µM | [12] 2 µM
not listed: [3] | [7] | [18] | [19] | [20]
inactive: all other assays above

Cc1ccc(Cl)cc1
active: [17] 57.2 µM
inactive: all other assays above

COc1cc(-c2nc(NC(=O)c3cc4cc(C)cc(C)c4n3CC(=O)O)sc2CCC2CCCCC2)c(OC)cc1Cl
active: [1] 100 µM | [4] 12.7 µM | [8] 65.7 µM | [9] 4.42 µM | [10] 14.2 µM | [12] 10.4 µM | [13] 100 µM | [16] 10.3 µM
not listed: [6] | [18] | [20]
inactive: all other assays above

CCCCCCCCCCO
not listed: [9] | [18] | [19]
inactive: all other assays above

Cc1ccccc1Cl
not listed: [18] | [20]
inactive: all other assays above

O=c1[nH]cc(F)c(=O)[nH]1
active: [14] 18.3 µM
not listed: [6] | [7] | [9] | [17]
inactive: all other assays above

Cc1cc(NC(=O)C(=O)O)cc(C)c1Oc1ccc(O)c2c1CCC2
not listed: [19]
inactive: all other assays above

COc1cc(S(=O)(=O)O)c(C)cc1N=Nc1c(O)ccc2cc(S(=O)(=O)O)ccc12
active: [17] 5.78 µM
not listed: [6]
inactive: all other assays above

COc1cc(/C=C/C(=O)CC(=O)/C=C/c2ccc(O)c(OC)c2)ccc1O
active: [1] 53.9 µM | [2] 51 µM | [4] 33.4 µM | [7] 47.4 µM | [10] 46.6 µM | [11] 60.4 µM | [13] 43.1 µM | [14] 56.8 µM
inactive: [3] | [5] | [17] | [9] | [19] | [12] | [15] | [16]

Reference: PubChem BioAssay (EPA / NIEHS)
